JMJD2A Tudor = inhibitors of human JMJD2A Tudor domain; Potency, µM (series often up to 114 µM), usual class: inhibitors; O75164; 4.4% of 390,000 active; AID 504339; AlphaScreen JMJD2A-Tudor / H3K4me3 peptide binding; note: nearly all actives have a fitted effect of over 50% in size
HP1b chromo inh = inhibitors of HP1-beta chromodomain binding to methylated histone tails | P83916 | AlphaScreen HP1-beta / biotin-H3K9me3 peptide binding | Potency, µM (highest dose often 114 µM), most hits filed as inhibitors | 0.56% of 390,000 active; note: nearly all actives have a fitted effect of over 70% in size
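HP1-beta protein (50 nM final) preincubated 30 min at room temperature with biotinylated H3(1-18)K9me3 peptide (50 nM) in PBS pH 7.4, 0.01% Tween-20, then compound added for 30 min. AlphaScreen streptavidin donor/nickel chelate acceptor beads (10 ug/mL final), 30 min dark, luminescence read.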
BAZ2B inh = BAZ2B (human) inhibition; Q9UIF8; AlphaScreen BAZ2B-H3K14Ac peptide displacement; Potency, µM (top dose mostly 114 µM), usual class: inhibitors; 4.4% of 360,000 active; note: nearly all actives have a fitted effect of over 60% in size
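AlphaScreen displacement of biotin-H3(5-23)K14Ac peptide (50 nM final) from BAZ2B (50 nM final) in PBS pH 7.4, 0.01% Tween-20; complex preformed 30 min RT, then compounds (top 110 uM) 30 min RT, beads 20 min dark.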
G9a inh = blocks human histone lysine methyltransferase G9a; G9a H3K9 monomethylation, AlphaScreen, 2 h; Potency, µM (titrated, usually from 102 µM), usual class: inhibitors; 8.8% of 350,000 active; note: nearly all actives have a fitted effect of over 75% in size
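Signal arises when biotinylated H3K9 peptide, once monomethylated, bridges streptavidin donor and antibody-captured acceptor beads. Enzyme at 20 nM was preincubated 15 min with test compounds; peptide 500 nM and SAM 20 uM then reacted for 2 h.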
Sfp inh = blocks B. subtilis Sfp PPTase activity | Biochemical Sfp PPTase activity, qHTS | 3.5% of 310,000 active | Potency, µM, actives largely listed as inhibitors | Q9F4F7 | AID 1490;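 note: the enzyme is Sfp with the accession as filed and its product quenches rhodamine fluorescence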
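Step 1, compound plus 15 nM Sfp-PPTase, 15 min, room temperature. Step 2, add rhodamine-CoA (5 uM) and BHQ-2-YbbR (12.5 uM). Step 3, read 525/598 nm fluorescence at 0 and 30 min.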
12-LOX inh = inhibitors of human 12S-lipoxygenase ALOX12; 1.1% of 580,000 active; purified 12hLO, xylenol orange hydroperoxide absorbance; Potency, µM (titrated, usually from 108 µM), most hits filed as inhibitors
Target sequence (P18054 whole entry, looked up): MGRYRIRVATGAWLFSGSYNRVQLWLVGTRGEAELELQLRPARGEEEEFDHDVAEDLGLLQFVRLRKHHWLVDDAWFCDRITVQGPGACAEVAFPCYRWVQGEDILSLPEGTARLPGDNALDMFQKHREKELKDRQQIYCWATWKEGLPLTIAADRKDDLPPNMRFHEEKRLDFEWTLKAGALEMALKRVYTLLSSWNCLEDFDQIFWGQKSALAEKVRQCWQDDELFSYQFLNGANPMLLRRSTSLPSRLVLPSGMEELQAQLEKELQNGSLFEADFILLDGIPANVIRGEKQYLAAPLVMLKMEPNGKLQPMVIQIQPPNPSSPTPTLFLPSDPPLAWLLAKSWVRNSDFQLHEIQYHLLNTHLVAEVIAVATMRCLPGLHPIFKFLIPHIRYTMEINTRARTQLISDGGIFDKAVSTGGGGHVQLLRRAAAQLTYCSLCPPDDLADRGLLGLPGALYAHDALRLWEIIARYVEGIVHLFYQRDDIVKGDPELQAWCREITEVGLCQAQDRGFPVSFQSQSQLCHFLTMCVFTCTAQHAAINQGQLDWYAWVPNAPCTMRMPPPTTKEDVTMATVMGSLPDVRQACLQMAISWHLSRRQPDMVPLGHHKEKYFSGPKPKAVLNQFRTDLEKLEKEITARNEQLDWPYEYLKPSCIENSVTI
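Purified human 12hLO (150 nM final) in 25 mM Hepes, 0.01% Triton X-100, pH 7.0 was preincubated 15 min at room temperature with compound. Then 40 uM arachidonic acid was added, 30 min. Hydroperoxide was read by Fe-XO absorbance ratio 573/405 nm.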
Of the large screens only hits and unclear results are named; the others gave an inactive call. This is a sample that favours compounds with a hit; in the whole collection about 8.7% have one here. Calls come from the whole dose curve; as a rule, active = well fitted curve in the direction sought with a large enough effect; inconclusive = small, poorly fitted or top-dose-only effect, or another doubt; inactive = no such curve, though single readings can be large; an effect the other way counts as inactive or inconclusive.

Cc1ccc(NC(=O)C(=O)NCC(c2cccnc2)N2CCc3ccccc3C2)cc1 (configuration not stated)	none (no result: Sfp inh)
Cc1ccc(C2=NN(C(=O)CCl)C(c3cccs3)C2)o1 (configuration not stated)	G9a inh 12.6µM, Sfp inh 50.1µM, 12-LOX inh inconclusive
CC(C)CC(=O)N1CCN(Cc2cccc(F)c2)CC1	JMJD2A Tudor 4.5µM, HP1b chromo inh inconclusive, BAZ2B inh 56µM, 12-LOX inh inconclusive
Cc1onc(-c2ccccc2)c1C(=O)NC(=S)NNC(=O)c1ccncc1	none
CCN1C(c2ccccc2)=C(c2ccccc2)S/C1=C\C=C1/SC(=S)N(C)C1=O	JMJD2A Tudor 7.9µM, HP1b chromo inh 8.9µM (no result: BAZ2B inh, G9a inh, Sfp inh)
Cc1nc(-c2c3n(c(=O)n(CC(=O)Nc4ccc(Cl)cc4)c2=O)CCCC3)no1	none (no result: JMJD2A Tudor, HP1b chromo inh, BAZ2B inh, G9a inh, Sfp inh)
Cc1c(Cl)cccc1NC(=O)c1ccc(NC(=O)C2=CSCCO2)cc1	none (no result: JMJD2A Tudor, HP1b chromo inh, BAZ2B inh, G9a inh, Sfp inh)
CC1=C[C@@H](CNCc2ccccc2)[C@H](C(C)C)C[C@H]1Cc1nc2c(C)cccc2[nH]1	12-LOX inh 63µM (no result: JMJD2A Tudor, HP1b chromo inh, BAZ2B inh, G9a inh, Sfp inh)
O=C(NCc1ccc(C(F)(F)F)cc1)C12CN(Cc3ccccc3)CC1C(c1cccc([N+](=O)[O-])c1)=NO2 (configuration not stated)	G9a inh inconclusive
CCN(CC)CCN(C(=O)c1ccc2ccccc2c1)c1nc2ccc(F)cc2s1	JMJD2A Tudor inconclusive, G9a inh 45µM, 12-LOX inh inconclusive
O=C(CCc1ncc(-c2ccc(F)cc2F)o1)N1CCc2ccccc21	none (no result: JMJD2A Tudor, HP1b chromo inh, BAZ2B inh, G9a inh, Sfp inh)
CCOC(=O)c1cc2nc(-c3ccccc3)cc(C)n2n1	G9a inh 44.7µM
O=C(COc1ccccc1)N1CCC(c2nc(C3CCOCC3)no2)CC1	none (no result: JMJD2A Tudor, HP1b chromo inh, BAZ2B inh, G9a inh, Sfp inh)
COc1cc(Br)cc(/C=N/NC(=O)Cc2ccc(C(F)(F)F)cc2[N+](=O)[O-])c1O	JMJD2A Tudor 89µM, Sfp inh inconclusive
Cc1cc(-c2nc3c4c5c(sc4[nH]c(=O)n3n2)CCC5)c(C)o1	JMJD2A Tudor inconclusive, HP1b chromo inh inconclusive, BAZ2B inh 50µM, G9a inh inconclusive, Sfp inh 28µM (no result: 12-LOX inh)
CC(C)CCn1c(=O)c2ccccc2n2c(=S)[nH]nc12	JMJD2A Tudor 3.5µM, HP1b chromo inh 71µM, BAZ2B inh 45µM, G9a inh 1.4µM, Sfp inh 56µM, 12-LOX inh inconclusive
Cc1cccc(-c2nnc(SCC#N)n2-c2ccccc2)c1	G9a inh inconclusive
CC1(C)CC(=O)C(C=Nc2ccc(C(=O)c3ccccc3)cc2N=CC2=C(O)CC(C)(C)CC2=O)=C(O)C1	BAZ2B inh inconclusive, G9a inh 40µM, 12-LOX inh inconclusive
Cc1ccc(OC(C)C(=O)N2CCN(Cc3nc(N)c4ccccc4n3)CC2)cc1 (configuration not stated)	none (no result: JMJD2A Tudor, HP1b chromo inh, BAZ2B inh, G9a inh, Sfp inh)
CN1CCN(C(=O)c2ccc(S(=O)(=O)c3ccc(Br)cc3)cc2)CC1	none
COc1ccc(-n2c(-c3ccc(C)cc3)cc3c2CC(C)(C)CC3=O)c(OC)c1	JMJD2A Tudor 17.8µM, HP1b chromo inh inconclusive, BAZ2B inh 14.1µM, G9a inh 12.6µM (no result: Sfp inh)
O=c1/c(=C/c2ccccn2)sc2nc3ccccc3n12	JMJD2A Tudor inconclusive, G9a inh 50µM
O=C(NCCc1ccccc1)C1CCCN(c2ccc3nnc(C(F)(F)F)n3n2)C1 (configuration not stated)	none (no result: JMJD2A Tudor, HP1b chromo inh, BAZ2B inh, G9a inh, Sfp inh)
COc1cccc(NC(=O)C(OC(=O)CNC(=O)c2ccccc2)c2ccccc2)c1 (configuration not stated)	none (no result: HP1b chromo inh, BAZ2B inh, G9a inh, Sfp inh, 12-LOX inh)
COC(=O)C1=C(C)N(Cc2ccccc2)C(=NCCc2c[nH]c3ccccc23)N[C@H]1c1ccccc1	JMJD2A Tudor inconclusive, BAZ2B inh 56µM, Sfp inh inconclusive (no result: 12-LOX inh)
C=CCSC(C)C(=O)N1CCCn2nc(C(=O)OC)cc2C1 (configuration not stated)	none (no result: JMJD2A Tudor, HP1b chromo inh, BAZ2B inh, G9a inh, Sfp inh)
Cc1ccc(CNC(=O)c2nccnc2N)cc1	none (no result: JMJD2A Tudor, HP1b chromo inh, BAZ2B inh, G9a inh, Sfp inh)
Cc1ccsc1/C=C1/SC(=O)N(CC(=O)N2CCOCC2)C1=O	none
O=C1c2ccccc2NC(c2ccc(-c3cccc(F)c3)o2)N1O (configuration not stated)	JMJD2A Tudor inconclusive, 12-LOX inh 35µM (no result: Sfp inh)
Cc1cccc(C(=O)c2c(N)sc3c2CCC(C)C3)c1 (configuration not stated)	JMJD2A Tudor inconclusive, HP1b chromo inh inconclusive, G9a inh 44.7µM, Sfp inh inconclusive, 12-LOX inh inconclusive

From PubChem BioAssay
